The values that follow come from PubChem BioAssay (NCATS).

Assay [1] concerns the target Cytochrome P450 2D6 (Homo sapiens) (UniProt P10635). Briefly: Cytochrome P450 family 2 subfamily D member 6 (CYP2D6) small molecule antagonists: luciferase biochemical (cell-free) qHTS assay (AID 1645840). Further: nearly all actives have a fitted effect of over 55% in size. The essentials:
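P450-Glo luminescent screen: recombinant CYP2D6 enzyme–proluciferin substrate mix preincubated with compound 10 min at room temperature, then NADPH regeneration added for 1 h at room temperature. Detection reagent added for 20 min; luciferin light read as relative luminescence units.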
(Quantitative high-throughput screening tests each substance at several concentrations.)

Assay [2] deals with Cytochrome P450 2C9 (Homo sapiens) (UniProt P11712). Description: Cytochrome P450 family 2 subfamily C member 9 (CYP2C9) small molecule antagonists: luciferase biochemical (cell-free) qHTS assay (AID 1645842). Further: nearly all actives have a fitted effect of over 55% in size. The essentials: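 Luminescence, after 20 min with luciferin detection reagent, reflected CYP2C9 turnover during a 1 h NADPH-driven reaction at 37C. Enzyme-substrate mix contained 0.4% bovine serum albumin and was preincubated with compound 10 min at room temperature.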

A short description of assay [3]: Primary qHTS for inhibitors of nuclear receptor binding SET domain protein 2 (NSD2) in an isogenic RCH-ACV NSD2 p.E1099K mutant (9B) (AID 1645876; active means well fitted curve in the direction sought with a large enough effect; an effect the other way counts as inactive or inconclusive; further: nearly all actives have a fitted effect of over 70% in size).
Assay [4] is described as follows: Primary qHTS for inhibitors of nuclear receptor binding SET domain protein 2 (NSD2) in an RCH-ACV wild type WT cells (2C) (AID 1645877; active means well fitted curve in the direction sought with a large enough effect; an effect the other way counts as inactive or inconclusive; further: nearly all actives have a fitted effect of over 70% in size).
Assay [5] has as its target Cytochrome P450 3A4 (Homo sapiens) (UniProt P08684). Description: Cytochrome P450 family 3 subfamily A member 4 (CYP3A4) small molecule antagonists: luciferase qHTS assay (AID 1645841). Further: nearly all actives have a fitted effect of over 45% in size. The essentials:
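P450-Glo CYP3A4 enzyme with proluciferin substrate was preincubated with DMSO-dissolved compounds for 10 min at room temperature. NADPH regeneration solution started a 1 h reaction. Detection reagent stopped it, and luminescence was read after 20 min.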

“And” between values parts separate entries of the source, which are not always exact repeats. Equal entries are not always repeated. Results filed as inconclusive are left out. Where a structure was tested more than once in an assay, its records may differ in their call. The source made the active and inactive calls. Unless noted, the call rests on the fitted dose curve; in most records, active means well fitted curve in the direction sought with a large enough effect in the repeat runs; inconclusive means weak or mixed curves; inactive means no such curve, though single readings can be large; an effect the other way counts as inactive or inconclusive.
Potency means the concentration at half of the fitted maximal effect.

Sequence of Cytochrome P450 2D6 (Homo sapiens) (P10635 whole entry, looked up): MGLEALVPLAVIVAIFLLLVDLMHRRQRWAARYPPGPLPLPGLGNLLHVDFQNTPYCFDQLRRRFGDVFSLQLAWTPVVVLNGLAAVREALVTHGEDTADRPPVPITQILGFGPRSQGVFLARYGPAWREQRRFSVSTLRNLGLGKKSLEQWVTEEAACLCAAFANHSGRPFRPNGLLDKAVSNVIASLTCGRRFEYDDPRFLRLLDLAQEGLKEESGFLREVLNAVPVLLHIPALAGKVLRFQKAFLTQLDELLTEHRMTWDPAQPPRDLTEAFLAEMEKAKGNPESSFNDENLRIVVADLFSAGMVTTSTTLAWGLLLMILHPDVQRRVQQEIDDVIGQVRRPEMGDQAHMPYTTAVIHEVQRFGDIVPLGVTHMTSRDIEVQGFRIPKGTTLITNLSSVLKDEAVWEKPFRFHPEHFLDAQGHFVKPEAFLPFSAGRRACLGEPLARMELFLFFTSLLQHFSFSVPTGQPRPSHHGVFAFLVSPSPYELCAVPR
Sequence of Cytochrome P450 3A4 (Homo sapiens) (P08684 whole entry, looked up): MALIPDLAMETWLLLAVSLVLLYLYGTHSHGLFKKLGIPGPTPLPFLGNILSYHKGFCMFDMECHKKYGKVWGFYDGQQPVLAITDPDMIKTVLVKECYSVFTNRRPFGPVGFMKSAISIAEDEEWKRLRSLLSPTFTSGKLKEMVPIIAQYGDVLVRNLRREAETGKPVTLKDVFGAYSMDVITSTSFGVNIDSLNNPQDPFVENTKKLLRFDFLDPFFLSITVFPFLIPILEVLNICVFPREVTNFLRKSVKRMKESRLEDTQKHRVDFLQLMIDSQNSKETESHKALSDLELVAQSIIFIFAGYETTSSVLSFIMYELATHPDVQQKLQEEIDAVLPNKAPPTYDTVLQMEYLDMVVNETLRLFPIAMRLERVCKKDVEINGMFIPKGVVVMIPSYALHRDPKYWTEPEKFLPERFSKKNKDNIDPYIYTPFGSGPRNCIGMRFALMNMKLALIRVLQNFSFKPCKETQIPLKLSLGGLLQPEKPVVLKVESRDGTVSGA
Sequence of Cytochrome P450 2C9 (Homo sapiens) (P11712 whole entry, looked up): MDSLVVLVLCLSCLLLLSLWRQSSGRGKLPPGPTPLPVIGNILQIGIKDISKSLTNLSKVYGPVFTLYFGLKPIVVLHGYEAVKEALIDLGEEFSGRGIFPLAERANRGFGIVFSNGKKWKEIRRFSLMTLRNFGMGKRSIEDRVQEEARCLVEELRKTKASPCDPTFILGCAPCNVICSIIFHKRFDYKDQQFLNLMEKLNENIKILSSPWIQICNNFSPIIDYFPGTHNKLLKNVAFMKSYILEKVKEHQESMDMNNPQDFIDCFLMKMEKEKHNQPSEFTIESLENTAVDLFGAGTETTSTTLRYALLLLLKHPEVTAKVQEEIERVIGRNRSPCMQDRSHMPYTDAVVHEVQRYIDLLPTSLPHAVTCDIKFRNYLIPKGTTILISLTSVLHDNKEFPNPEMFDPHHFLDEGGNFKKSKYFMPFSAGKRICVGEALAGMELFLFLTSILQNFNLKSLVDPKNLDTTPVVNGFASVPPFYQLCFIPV

In the case of `NS(=O)(=O)Nc1ncnc(OCCOc2ncc(Br)cn2)c1-c1ccc(Br)cc1`, the Potency entry in assay [1] was “inactive”. Also, the figures for the Potency in assay [2], in assay [3] and in assay [4] were 4.77 µM (active), 16.3 µM (active) and 11.5 µM (active), respectively.

For `Cc1c(NC(=O)OCC2COCCN2)cn2ncnc(Nc3ccc4c(cnn4Cc4cccc(F)c4)c3)c12` (centres undefined), the Potency in assay [1] was 21.3 µM (active); in assay [2] it was 19 µM (active); in assay [3] it was 14.5 µM (active) and 18.6 µM (active); in assay [4] it was 16.3 µM (active) and 16.6 µM (active).

Turning to `COc1cc2ncnc(Nc3cccc(I)c3)c2cc1OC`, the Potency in assay [1] is 12 µM (active); in assay [2], 13.5 µM (active); in assay [3] it was 16.3 µM (active); in assay [4] it was 14.5 µM (active) and inactive.

`CNc1cccc(CCOc2ccc3c(c2)CN(CC(F)(F)F)C(=O)[C@H](CC(=O)O)C3)n1`: the Potency entry in assay [1], in assay [2], in assay [3] and in assay [4] was “inactive” throughout.

Turning to `O=C(COc1ccc2ccccc2c1Br)Nc1cccnc1`, the figures for the Potency in assay [1] and in assay [2] were 0.301 µM (active) and 8.49 µM (active), respectively. In addition, the Potency result in assay [3] and in assay [4] was “inactive” each time.

For the compound `CC(C)(C)Sc1c(CC(C)(C)C(=O)O)n(Cc2ccc(Cl)cc2)c2ccc(OCc3ccc4ccccc4n3)cc12`, the Potency entry in assay [1], in assay [3] and in assay [4] was “inactive” each time. Moreover, in assay [2], the Potency was 1.69 µM (active).

`Cn1ncnc1[C@@H]1c2n[nH]c(=O)c3cc(F)cc(c23)N[C@H]1c1ccc(F)cc1`: the Potency entry in assay [1] and in assay [2] was “inactive” each time. Also, the Potency is 20.5 µM (active) in assay [3] and 9.16 µM (active) in assay [4].

On to `O=C(c1ccc(OC(F)F)c(C#Cc2ccccn2)c1)N1Cc2cccnc2C1`, for which, in assay [1], the Potency is 21.3 µM (active). The Potency result in assay [2], in assay [3] and in assay [4] was “inactive” throughout.

For `Cc1ccc(NC(=O)C(C)C)cc1C1CCN(Cc2ccc(Oc3ccc(F)c(F)c3)cc2)CC1`, the Potency in assay [1] is 5.35 µM (active); in assay [2], 9.52 µM (active); in assay [3] it was 12.9 µM (active); in assay [4], 9.16 µM (active).

For `Cc1onc(-c2ccccc2)c1C(=O)N1CCN(c2ccc([N+](=O)[O-])cc2Cl)CC1`, the Potency in assay [1] is 5.35 µM (active); in assay [2] it was 9.52 µM (active). Also, the Potency result in assay [3] and in assay [4] was “inactive” throughout.

For `CN1CCN(C2=Nc3ccccc3Nc3ccc(OS(=O)(=O)C(F)(F)F)cc32)CC1`, the Potency in assay [2] was 10.7 µM (active).

Regarding `COc1nc2ccc(Br)cc2cc1[C@@H](c1ccccc1)[C@@](O)(CCN(C)C)c1cccc2ccccc12`, the Potency in assay [2] was 3.79 µM (active).

Take `COc1ccc(C#Cc2ccc(C(=O)N3CCC[C@@H](CO)C3)cc2)cc1`: the Potency in assay [2] was 21.3 µM (active).

As to `Cc1ccc(N2CCN(S(=O)(=O)N3CCCCC3)CC2)c(C)c1`, the Potency in assay [2] is 0.849 µM (active).

Turning to `O=C1C(c2[nH]c3ccc(S(=O)(=O)O)cc3c2O)=Nc2ccc(S(=O)(=O)O)cc21`, the Potency entry in assay [2] was “inactive”.

Take `COc1ccc2nc3n[nH]c(C)c3c(NCCOCCO)c2c1`: the Potency in assay [1] is 9.52 µM (active); in assay [4], 3.25 µM (active).

On to `Cn1c(SCC(=O)N2CCC[C@H]2C(=O)Nc2ccccc2-c2ccccc2)nc2ccccc21`, for which, in assay [1], the Potency was 16.9 µM (active). For the same compound, in assay [4], the Potency result was “inactive”.

Consider `NS(=O)(=O)c1ccc(N2CCN(CC[C@@H]3OCCc4ccccc43)CC2)cc1`, for which the Potency entry in assay [5], in assay [2], in assay [3] and in assay [4] was “inactive” in each case.

As for `C[C@@H](O[C@H]1OCCN(Cc2nn(P(=O)(O)O)c(=O)[nH]2)[C@H]1c1ccc(F)cc1)c1cc(C(F)(F)F)cc(C(F)(F)F)c1`, the Potency in assay [2] was 13.1 µM (active).

As to `O=C(O)c1cccc(-c2ccc(-c3cn(C(=O)N4CCCCC4Cc4ccccc4)nn3)cc2)c1` (centres undefined), the Potency in assay [2] is 8.49 µM (active).

Regarding `CC(C)S(=O)(=O)Nc1ccc(F)c(C(=O)c2c[nH]c3ncc(-c4cccnc4)cc23)c1F`, the Potency in assay [1] was 5.35 µM (active); in assay [3], 4.09 µM (active); in assay [4], 4.59 µM (active).

On to `CN(C)c1ccnc2sc3c(=O)n(N4CCCCCC4)cnc3c12`, for which, in assay [2], the Potency was 7.56 µM (active).

For the compound `CCN1CCC[C@@H]1CNC(=O)c1ccc2c(c1)NC(=O)c1cccc(C)c1S2`, the Potency entry in assay [5] and in assay [2] was “inactive” throughout.

On to `CC1(C)Oc2ncnc(N)c2N=C1c1ccc(C23CCC(CC(=O)O)(CC2)CC3)cc1`, for which the Potency result in assay [5], in assay [2], in assay [3] and in assay [4] was “inactive” each time.

As to `CC(C)(O)c1ccc2c(c1)ncn2-c1cccc(-c2ccccc2C#N)c1`, the Potency in assay [2] is 2.13 µM (active).

In the case of `COc1ccc2cc(-c3cc(-c4cc(Cl)cc(Cl)c4)nn3C(C)c3ccc(C(=O)NCCC(=O)O)cc3)ccc2c1` (centres undefined), in assay [2], the Potency is 10.7 µM (active).

`Cc1ccc(C(=O)Nc2ccc(CN3CCN(C)CC3)c(C(F)(F)F)c2)cc1C#Cc1cnc2[nH]ncc2c1`: the Potency in assay [5] is 6.01 µM (active); in assay [2], 4.77 µM (active); in assay [3] it was 11.5 nM (active) and 26.3 nM (active); in assay [4] it was 14.5 nM (active) and 41.7 nM (active).

Regarding `COc1ccc(CCCN2CCC(COC(c3ccccc3)c3ccccc3)CC2)cc1`, the Potency in assay [1] is 0.0535 µM (active); in assay [4], 16.3 µM (active).

Take `c1ccc(-c2cnn3cc(-c4ccc(OCCN5CCOCC5)cc4)cnc23)cc1`: the Potency in assay [2] was 3.38 µM (active).

With `COC(=O)c1sccc1S(=O)(=O)Nc1ccc(Nc2ccccc2)cc1OC`, in assay [2], the Potency was 2.39 µM (active).

As for `Cc1ccc(N2CCN(CCC3NC(=O)c4ccccc43)CC2)cc1C` (centres undefined), the Potency result in assay [1], in assay [3] and in assay [4] was “inactive” throughout.

For the compound `CN1CCN(c2ccc(OC(F)(F)F)c(Nc3ncc4c(n3)-c3c(c(C(N)=O)nn3CCO)CC4)c2)CC1`, the Potency entry in assay [1] is “inactive”. The Potency in assay [3] was 57.8 nM (active) and 118 nM (active); in assay [4] it was 72.8 nM (active) and 132 nM (active).

With `O=C(Nc1ccccc1)N1CCN(c2nc(-c3ccccc3)ns2)CC1`, the Potency in assay [2] was 5.35 µM (active).

Consider `Cc1noc(-c2ccc(-c3ccc(CC(=O)O)cc3)cc2)c1NC(=O)O[C@H](C)c1ccccc1Cl`, for which the Potency in assay [2] was 3.01 µM (active).

With `COc1c(F)cccc1C(=O)N1C[C@@H](C)CC[C@H]1CNc1ccc(Br)cn1`, the Potency in assay [2] is 5.35 µM (active).
